Assay outcomes deposited in PubChem BioAssay by National Center for Advancing Translational Sciences (NCATS).
Shiga inhibitor = A qHTS for Small Molecule Inhibitors of Shiga Toxin. Vero cells, Shiga toxin protein synthesis inhibition reporter. inhibition, % at 38.7 µM. 9.2% of 290,000 active; in the data active = inhibition mostly above about 28%, no sharp cut-off; inactive = mostly below about 43%
CHX counter = Cycloheximide Counterscreen for Small Molecule Inhibitors of Shiga Toxin. cell reporter, cycloheximide protein synthesis inhibition counterscreen. AID 2314, 2010. max response, %. 12% of 300,000 active; in the data active = max response mostly above about 13%, no sharp cut-off; inactive = mostly below about 14%; also: read at 38.3 µM for the half of the compounds with a filed dose
Pf growth 48h = Primary qHTS for delayed death inhibitors of the malarial parasite plastid, 48 hour incubation. Potency, µM (top dose mostly 28.7 µM), hits mostly inhibitors. P. falciparum luciferase growth in erythrocytes, 48 h. AID 504832, 2011. 5.9% of 310,000 active
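Growth was read as firefly luciferase luminescence after a 48 h, 37 C, 5% CO2 exposure of compounds to reporter-bearing P. falciparum cultures (0.1% parasitemia, 2% hematocrit final) in Albumax-supplemented RPMI 1640.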
Pf growth 96h = Primary qHTS for delayed death inhibitors of the malarial parasite plastid, 96 hour incubation | 6.9% of 320,000 active | Potency, µM (series often up to 28.7 µM), usual class: inhibitors | P. falciparum luciferase reporter growth, 96 h
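Delayed-death screen, second-generation endpoint: infected erythrocytes, 2% hematocrit, 0.05% parasitemia final; 96 hours at 37 C, 5% CO2; luciferase detection reagent; luminescence decrease equals reduced growth.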
Of the large screens only hits and unclear results are named; the others gave an inactive call. Rows were chosen to be rich in hits. Some 21% of all compounds tested hit in one or more screens of this group. Unless noted, calls follow the shape of the dose curve; as a rule, active = well fitted inhibition curve with a large enough effect; inconclusive = small, poorly fitted or top-dose-only effect, or another doubt; inactive = no such curve, though single readings can be large or run the other way.

COc1cccc(-n2nnnc2SCC(=O)c2ccc(NC(C)=O)cc2)c1	none
CCc1nn(CC(=O)NCCC(C)C)c(=O)c2cc3c(OC)cccc3n12	none
CCOC(=O)C1CCN(C(=O)C(=O)Nc2ccc3nc4n(c(=O)c3c2)CCCCC4)CC1	Pf growth 48h inconclusive, Pf growth 96h inconclusive
CC(C)(C)C1CCC(C(=O)Nc2nccs2)CC1 (configuration not stated)	Shiga inhibitor 47, Pf growth 96h inconclusive
CCN1CCN(C(=O)c2ccc(OC3CCN(CCc4ccccc4)CC3)cc2)[C@@H](C)C1=O	Pf growth 48h inconclusive, Pf growth 96h 3.7µM
O=C(Cn1cnc2ccccc21)c1ccc(Br)cc1	CHX counter 22, Pf growth 48h inconclusive
COc1ccc(NS(=O)(=O)c2cc(C(=O)N3CCN(C/C=C/c4ccccc4)CC3)ccc2C)cc1	Pf growth 48h 11.7µM, Pf growth 96h inconclusive (no result: Shiga inhibitor, CHX counter)
Nc1ccccc1SSc1ccccc1N	Shiga inhibitor 127, CHX counter 69, Pf growth 48h inconclusive, Pf growth 96h inconclusive
COc1ccc(-c2nc(N)c(C#N)c(-c3cccnc3)c2C)cc1	Pf growth 48h inconclusive, Pf growth 96h inconclusive
C/C(=N\Nc1ccc(F)cc1)c1ccc(N2CCOCC2)c(F)c1	Pf growth 48h inconclusive, Pf growth 96h inconclusive
COC(=O)c1ccc(NC(=O)C2CC(=O)N(c3cc(C)ccc3C)C2)cc1 (configuration not stated)	Pf growth 96h inconclusive
Cc1ccc(-n2nc3c(=O)n(CC(=O)NCCCc4ccccc4)nc(C)c3c2C)cc1	Pf growth 96h inconclusive
CCS(=O)(=O)c1nc(S(=O)(=O)c2ccc(C)cc2)c(N2CC(C)CC(C)C2)s1 (configuration not stated)	Pf growth 48h inconclusive, Pf growth 96h inconclusive
Cc1ccc(-c2nc3scc(CCNS(=O)(=O)c4ccc(Oc5ccccc5)cc4)n3n2)cc1	none (no result: Pf growth 48h, Pf growth 96h)
CCO[C@@H]1OC(C(=O)N2CCN(Cc3ccccc3)CC2)=C[C@H](c2csc3ccccc23)[C@H]1CCCO	Pf growth 48h inconclusive, Pf growth 96h 6.6µM
COc1ccc(NC(=O)NC2CCN(C(C)C)CC2)c(OC)c1	none (no result: Pf growth 48h)
NC1=NC2=C(CCCC2)C2(CCCCC2)S1	Pf growth 48h 13.1µM
O=C(Nc1ccc2c(c1)CCC2)c1cc(S(=O)(=O)Nc2ccc(F)cc2)c(Cl)cc1Cl	CHX counter 19, Pf growth 96h inconclusive
O=S(=O)(NCc1ccccn1)c1cc(C(F)(F)F)ccc1Cl	none
COc1ccc(-n2nc(C(=O)NCC(=O)NCCCN3CC(C)CC(C)C3)c3ccccc3c2=O)cc1Cl (configuration not stated)	Pf growth 48h 6.57µM
COc1ccc(C(=O)CSc2nnc3ccccn23)cc1OC	CHX counter 22, Pf growth 96h inconclusive
CCOc1ccc(-c2nc(CN3CCCCC3CCn3cccn3)c(C)o2)cc1 (configuration not stated)	Pf growth 48h inconclusive, Pf growth 96h inconclusive
NS(=O)(=O)c1ccc(NC(=O)COC(=O)c2cnc(Cl)c(Cl)c2)cc1	none
Cc1ccc(-n2c(SCC(=O)NCc3ccco3)nc3sc4c(c3c2=O)CC(C)(C)SC4)cc1	Pf growth 96h inconclusive
O=C1[C@H]2[C@@H](c3ccc(Cl)cc3)N3C(=O)N(c4cccc(Cl)c4)C(=O)[C@@]3(Cc3ccc(Cl)cc3)[C@H]2C(=O)N1C1CCCCC1	Pf growth 48h 2.6µM, Pf growth 96h inconclusive (no result: Shiga inhibitor, CHX counter)
CN(CC(=O)NCCC1=CCCCC1)S(=O)(=O)c1ccc2c(c1)CCC(=O)N2	Pf growth 48h inconclusive, Pf growth 96h 3.29µM
Cc1ccc(N2CC(C(=O)Nc3ccc(N4CCOCC4)cc3)CC2=O)cc1C (configuration not stated)	Pf growth 96h inconclusive
CCOC(=O)CC1COCCN1C(=O)c1cc(COc2ccc(F)cc2Cl)on1 (configuration not stated)	Shiga inhibitor 60.8, CHX counter 39.1, Pf growth 48h inconclusive, Pf growth 96h inconclusive
COc1cc(OC)cc(C(=O)Nc2nc(CC(=O)NCc3ccc(F)cc3)cs2)c1	Pf growth 48h inconclusive, Pf growth 96h 12µM (no result: Shiga inhibitor, CHX counter)
CC1(C)N=C(N)NC(Nc2ccc(Br)cc2)=N1	Pf growth 48h 5.22µM (no result: Pf growth 96h)
Cc1ccc(NC(=O)CSc2nnc(C3CC3)n2CC2CCCO2)cc1C (configuration not stated)	none
N#C/C(=C\c1cn(Cc2cccc(F)c2)c2ccccc12)C(=O)NCc1ccco1	Shiga inhibitor 28, CHX counter 25
COc1ccc(C(=O)/C=C/c2ccccc2)c(O)c1	Shiga inhibitor 53.6, CHX counter 69.7
c1ccc(-c2nnc3ccc(N4CCCC4)nn23)cc1	Pf growth 96h 1µM
CSc1ccccc1NC(=O)CN(C)CC(=O)Nc1ccccc1C(F)(F)F	none
CCOC(=O)COn1c(=O)c(-c2ccc(F)cc2)[n+]([O-])c2ccccc21	none
Cc1nc(-c2ccc(F)cc2)c(CC(=O)N2CCN(S(=O)(=O)c3cccc(Cl)c3)CC2)s1	Pf growth 48h inconclusive (no result: Shiga inhibitor, CHX counter)
Cc1cc(-c2csc(NC(=O)c3ccc(=O)[nH]c3)n2)c(C)n1Cc1ccco1	Pf growth 96h inconclusive
COc1c(OC(C)=O)ccc(/C=C/c2ccc3ccccc3n2)c1[N+](=O)[O-]	Shiga inhibitor 98.8, CHX counter 28.7, Pf growth 96h inconclusive
Cc1ccccc1CS(=O)(=O)c1cn(CC(=O)N2CCOCC2)c2ccccc12	none
O=C(O)CCn1cc(/C=C2\SC(=S)NC2=O)c(-c2ccccc2)n1	none
CCOC(=O)c1c(C)oc2c1c(C(c1ccccc1)N1CCOCC1)c(O)c1ccccc12 (configuration not stated)	Shiga inhibitor 141.5, CHX counter 70.5, Pf growth 96h inconclusive (no result: Pf growth 48h)
Cc1nc2ccccc2n1C1CCN(CC(=O)NCc2ccc(F)cc2)CC1	Pf growth 48h inconclusive, Pf growth 96h 5.9µM
O=C1c2cccc3cccc(c23)C(=O)N1CCc1ccccc1	Shiga inhibitor 95, CHX counter 51, Pf growth 96h inconclusive
Cc1cc(C)cc(NC(=O)c2ccc3nc[nH]c3c2)c1	Shiga inhibitor 63.5, Pf growth 48h inconclusive, Pf growth 96h inconclusive
N#C/C(=C\c1ccncc1)c1nc2ccccc2o1	CHX counter 29
Cc1ccc(NC(=O)NC2CCCCCCC2)cc1	Shiga inhibitor 71, CHX counter 40, Pf growth 96h inconclusive
C/C(=N\NC(=O)c1cccs1)c1ccncc1	Shiga inhibitor 107, CHX counter 36
COc1ccc(Nc2nc(N)c([N+](=O)[O-])c(N3CCCC3)n2)cc1	CHX counter 17, Pf growth 48h inconclusive, Pf growth 96h 13µM
